HDAC3 inh: human HDAC3 inhibition | actives 0.15% (n = 320,000) | O15379 | recombinant HDAC3, fluorogenic peptide/trypsin coupled, fluorescence | inhibition, % at 8.3 µM; in the data active = inhibition above about 26%, passing the limit was not always enough
Target sequence (O15379 whole entry, looked up): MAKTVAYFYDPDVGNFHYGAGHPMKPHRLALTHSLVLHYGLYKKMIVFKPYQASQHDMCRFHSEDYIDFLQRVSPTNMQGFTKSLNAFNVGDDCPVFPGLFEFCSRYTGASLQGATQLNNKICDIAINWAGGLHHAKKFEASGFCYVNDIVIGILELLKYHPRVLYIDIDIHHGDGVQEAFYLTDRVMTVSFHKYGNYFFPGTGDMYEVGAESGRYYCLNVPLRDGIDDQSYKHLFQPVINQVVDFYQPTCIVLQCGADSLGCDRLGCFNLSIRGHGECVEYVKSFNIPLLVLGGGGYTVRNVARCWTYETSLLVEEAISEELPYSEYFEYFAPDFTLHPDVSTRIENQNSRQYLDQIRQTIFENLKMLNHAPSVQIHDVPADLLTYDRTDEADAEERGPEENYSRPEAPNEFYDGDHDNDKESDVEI
CTSL1 counter: blocks F. hepatica cathepsin L1 in PFM18AAP counter-screen. actives 0.49% (n = 300,000). inhibition, % at 5.96 µM. AID 1906. recombinant F. hepatica cathepsin L1, Z-Leu-Arg-MCA fluorescence;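 active = inhibition above the mean of all tested compounds plus 3 SD, set per screening campaign, cut at about 17% in these data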;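 also: 0% = plate median of test compound wells and 100% = 1 µM Z-Phe-Ala-diazomethylketone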
LANA-H2A inh: blocks KSHV LANA binding to histone H2A/H2B. cell-free LANA-H2A/H2B peptide, fluorescence polarization. Q9QR71. inhibition, % (no concentration beside the values). actives 0.6% (n = 320,000). AID 2629; in the data active = inhibition mostly above about 10%, no sharp cut-off; inactive = mostly below about 6.7%
m5-HT2A agonist: agonists of mouse serotonin 5-HT2A receptor (HTR2A); AID 624169; actives 0.66% (n = 360,000); activation, % at 7.6 µM; P35363; CHO-K1 mHTR2A beta-arrestin complementation, luminescence; percent of 30 µM serotonin response;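 active = activation above a run cutoff, the mean activation of all tested compounds plus 3 SD, cut at about 14% in these data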;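 also: 0% = plate median of compound wells and 100% = 30 µM serotonin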
* marks the source's active call; other numbers are inactive results; · = not tested or not shown; ! = a repeat was not active. This is a sample that favours compounds with a hit; in the whole collection about 1.7% have one here.

SMILES	HDAC3 inh	CTSL1 counter	LANA-H2A inh	m5-HT2A agonist
CCOC(=O)C1CCN(C(=O)Cn2cnc3sc(C)c(S(=O)(=O)N4CCCCC4)c3c2=O)CC1	-1.8	5.4	15.9*	5.0
Cn1c(=O)cc(Nc2ccccc2)[nH]c1=O	-2.3	5.2	-0.6	-2.6
C[C@H](CO)NC(=O)[C@@H]1C[C@H]1[C@@H](NP(=O)(c1ccccc1)c1ccccc1)c1ccccc1	-0.6	0.3	2.9	-5.3
Cc1ccc(NC(=O)CN(C)C(=O)C(c2ccccc2)c2ccccc2)cc1	7.4	·	-0.2	-4.9
Cc1cc(CNC(=O)c2cccnc2Cl)c2ccccc2n1	2.2	17.5*	0.7	5.3
CCOC(=O)C1CCCN(C(=O)c2cccc(OC(F)(F)F)c2)CC1 (configuration not stated)	·	·	·	0.2
O=C(NCCc1ccccc1)c1ccc(Cl)c(S(=O)(=O)N2CCOCC2)c1	·	·	·	5.5
O=C(NC1=NCCS1)c1ccc(OCC2CCCO2)cc1 (configuration not stated)	-8.0	-2.5	-2.0	9.9
CCCCCCC(=O)N(O)C1CC(=O)N(c2ccc(Br)cc2)C1=O (configuration not stated)	80.0*	-13.7	-2.9	4.5
CC(=O)Nc1ccc(-c2ccnc3c2CC(C)(C(=O)Nc2ccc(C(C)C)cc2)O3)cc1 (configuration not stated)	·	·	·	-1.6
C[C@@H]1CN([C@@H](C)CO)C(=O)CCCn2nncc2CO[C@H]1CN(C)S(=O)(=O)c1ccc(C#N)cc1	·	·	·	-2.4
COc1ccc(CCN2C(=NC(=O)CC(C)C)SC3CS(=O)(=O)CC32)cc1OC (configuration not stated)	-1.6	2.3	22.1*	-1.5
NS(=O)(=O)c1ccc(NC(=O)COC(=O)c2ccc([N+](=O)[O-])s2)cc1	3.1	67.8*	-3.6	5.5
O=C1N=c2ccccc2=C1c1[nH]c(=S)[nH]c1O	1.4	-0.6	12.0*	-5.8
CCOc1cc2c(cc1OCC)C(C(=O)O)C(c1cc(Br)c(O)c(OC)c1)N(C)C2=O (configuration not stated)	0.6	-1.0	14.6*	-0.1
Cc1ccccc1C(=O)Nc1sc(C)c(C)c1C(=O)c1ccccc1	8.8	-2.0	0.6	-6.4
COc1ccc(C(=O)NC2=Nc3ccccc3N=C(C)C2c2ccccc2)cc1 (configuration not stated)	76.6*	1.9	2.8	-2.2
CC1(C)Cc2c(cnn2-c2ccc(F)cc2)C(NC(=O)C2=NNC(=O)CC2)C1 (configuration not stated)	-13.4	-1.3	1.2	0.3
CCO/C=C1\N=C(c2ccc(F)cc2)OC1=O	·	36.3*	·	8.1
COc1ccc(-c2nc(CS(=O)CC(=O)NCCC3=CCCCC3)c(C)o2)cc1 (configuration not stated)	-8.8	-2.8	-3.4	39.6*
CCOc1ccc(C(=O)Nc2ccc(N3CCN(C(C)=O)CC3)cc2)cc1[N+](=O)[O-]	4.9	5.4	18.2*	0.2
Nc1ccc2nc3c(=O)n(C4CCCCC4)c(=O)[nH]c3nc2c1	·	2.1	72.2*	-2.1
COc1ccc(NC(=O)c2cccc(-c3ccc(O)cc3)c2)cn1	-0.1	6.2	9.1	-10.2
COc1ccccc1-c1c(C)oc2cc(OC(=O)c3ccco3)ccc2c1=O	31.4*	-8.3	-0.3	-0.7
COC(=O)[C@H]1C[C@@]2(O)CN(S(=O)(=O)c3ccc(C)cc3)C[C@@]2(OC(=O)NCC2CCCCC2)C[C@H]1C(=O)OC	·	·	·	6.4
SMILES	HDAC3 inh	CTSL1 counter	LANA-H2A inh	m5-HT2A agonist
CCOC(=O)C1CCN(S(=O)(=O)c2ccc(OC)c(C(=O)N3CCCCC3)c2)CC1	-6.8	-6.5	3.9	3.6
CCOc1ccccc1NC(=O)COC(=O)C1COc2ccccc2O1 (configuration not stated)	·	·	·	2.6
COc1ccc(N(C(=O)c2ccncc2)S(=O)(=O)c2cccc([N+](=O)[O-])c2)cc1	0.1	-0.8	-4.2	0.2
Cn1nnnc1SCC(=O)N(C1CCCCC1)C1CCS(=O)(=O)C1 (configuration not stated)	-2.3	0.1	1.5	2.6
COc1cccc(COC(=O)C2CCN(S(=O)(=O)c3ccc(C)cc3C)CC2)c1OC	12.1	-0.1	27.3*	1.1
CC1(C)NC(C(=O)O)Cc2c1[nH]c1ccccc21 (configuration not stated)	-2.2	5.7	7.0*	-2.7
CC(OC(=O)C1CCN(S(=O)(=O)c2ccc3c(c2)OCCO3)CC1)C(=O)NC1(C#N)CCCCC1 (configuration not stated)	·	·	·	-9.3
CC(NC(=O)c1ccccc1Cl)C(=O)OCc1cn2cc(Cl)ccc2n1 (configuration not stated)	2.8	·	3.4	-3.5
Cc1cccc(Nc2ncccc2C(=O)O)c1C	4.0	-3.1	58.8*!	-2.6
O=C(Nc1nnc(S(=O)(=O)N2CCCC2)s1)c1ccccc1Br	0.2	80.6*	4.4	1.8
Cc1ccc(NC(=O)c2cccc(NC3=NC4CS(=O)(=O)CC4S3)c2)cc1C (configuration not stated)	-3.6	-2.5	24.3*	-3.7
CN1CCN(C(=O)C2CCC(CNS(=O)(=O)c3cccc4cccnc34)CC2)CC1 (configuration not stated)	3.1	2.8	-2.8	13.3
O=C(Nc1ccc2oc(-c3ccncc3)nc2c1)c1ccc([N+](=O)[O-])o1	-4.3	23.0*	-3.9	3.4
O=C(COC(=O)CCN1C(=O)C2CC=CCC2C1=O)NCCc1ccccc1 (configuration not stated)	1.3	-1.9	-7.1	6.4
COCCCn1c(=O)cc(C)[nH]c1=S	0.1	-4.2	14.5*	7.3
Cc1cccc(N(CC(=O)NC(C)(C)C)C(=O)CCC(=O)Nc2ccccn2)c1	-1.1	17.7*	0.2	3.8
COc1cc(CN(C)c2ncnc3sccc23)ccc1OC(F)F	6.0	0.1	16.5*	2.7
COc1ccc(N(CCC(=O)Nc2ccccc2F)S(=O)(=O)c2ccc(C)cc2C)cc1	·	-1.8	·	-1.5
Cc1oc2c(CN3CCCCC3)c(O)ccc2c(=O)c1-c1ccc(Cl)cc1	-27.6	0.4	0.6	-3.3
O=C(CN1C(=O)C2C3C=CC(C3)C2C1=O)NCc1ccc2c(c1)OCO2 (configuration not stated)	-5.0	-0.5	19.0*	1.0
O=C(Nc1ccccc1C(=O)Nc1ccc2c(c1)OCO2)c1ccco1	0.2	-4.2	-3.5	-16.3
CC(Oc1cccc(Br)c1)C(=O)NNC(=O)CCS(=O)(=O)c1ccccc1 (configuration not stated)	0.3	·	3.9	5.9
COC(=O)[C@@H]1CCCN1C(=O)[C@@H](NC(=O)OC(C)(C)C)C(C)C	-6.7	0.2	3.4	-2.5
COc1ccc(CC(=O)Nc2ccc(OC)c(NC(=O)c3ccco3)c2)cc1	2.5	0.4	31.2*	-1.7
O=c1cc(Nc2cccc(Br)c2)[nH]c(=O)[nH]1	-0.5	-8.8	-2.8	1.5
O=C(CC1SC(N2CCCCC2)=NC1=O)Nc1cccc(C(=O)O)c1 (configuration not stated)	-4.7	0.3	14.0*	0.8
Cc1c(CN2CCC(CO)(CCOc3ccccc3)CC2)[nH]c2c(Cl)cccc12	17.5	-0.3	16.8*	3.5
CCn1cc(C(=O)O)c(=O)c2cc(F)c(N3CCNCC3)cc21	·	0.9	70.7*	0.4
O=c1cc(CN2CCN(C/C=C/c3ccccc3)CC2)c2cc(O)c(-c3ccccc3)cc2o1	2.9	3.5	-2.8	-2.0
